The list is not random: actives were taken first. Their share in the collection is about 28%.
Mac1 fbg inh: blocks human CD11b/CD18 adhesion to fibrinogen; 93,000 tested, 0.54% active; K562 CD11b/CD18 adhesion to fibrinogen, ATPlite luminescence; Mn2+ added to activate the integrin; P05107+P11215; inhibition, % at 10 µM;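 active means primary inhibition of 50% or more at 10 µM, then 40% or more on retest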
Target sequence (P05107 whole entry, looked up, other chains not shown): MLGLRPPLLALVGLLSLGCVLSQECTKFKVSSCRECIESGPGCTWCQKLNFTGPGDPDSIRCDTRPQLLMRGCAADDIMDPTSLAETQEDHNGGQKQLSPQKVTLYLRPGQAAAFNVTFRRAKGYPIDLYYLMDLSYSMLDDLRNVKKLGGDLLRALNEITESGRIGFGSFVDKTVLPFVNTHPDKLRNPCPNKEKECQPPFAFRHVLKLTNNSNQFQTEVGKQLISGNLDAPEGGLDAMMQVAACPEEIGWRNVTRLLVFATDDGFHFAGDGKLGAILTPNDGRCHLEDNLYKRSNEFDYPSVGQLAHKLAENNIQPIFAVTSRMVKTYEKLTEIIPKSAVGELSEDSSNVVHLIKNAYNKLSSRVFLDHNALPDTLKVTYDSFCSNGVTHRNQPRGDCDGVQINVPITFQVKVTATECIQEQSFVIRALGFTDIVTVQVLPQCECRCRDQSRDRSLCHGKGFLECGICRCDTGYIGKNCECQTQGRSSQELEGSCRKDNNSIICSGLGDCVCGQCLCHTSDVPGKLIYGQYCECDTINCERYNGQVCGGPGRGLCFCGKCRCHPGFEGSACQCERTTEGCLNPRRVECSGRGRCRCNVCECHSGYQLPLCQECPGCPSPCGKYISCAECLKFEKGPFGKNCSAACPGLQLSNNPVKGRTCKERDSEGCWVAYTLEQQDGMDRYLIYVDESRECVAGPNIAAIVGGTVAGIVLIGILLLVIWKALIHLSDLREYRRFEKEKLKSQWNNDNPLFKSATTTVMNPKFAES
CYP2C9 inhib: human CYP2C9 inhibition. inhibition, % at 5 µM. P11712. CYP2C9 Supersomes, luciferin-H conversion, luminescence. 96,000 tested, 20% active. AID 777;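 active means blocking of liver enzyme CYP2C9 beyond about 50% at 5 µM, limit read from the data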
CYP2C19 activ: activators of human cytochrome P450 2C19. P33261. 96,000 tested, under 10 active. recombinant CYP2C19, luciferin-H EGE luminescence; active compounds read high; 0 = fully inhibited enzyme, 1 = untreated enzyme. activation factor at 5 µM;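 active means activation factor of at least 2 at 5 µM in the primary screen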;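 further: 0 = wells with 2.5 mM tranylcypromine and 1 = vehicle-only wells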
CD11b adhes enh: enhancers of human CD11b/CD18 binding to fibrinogen | P05107+P11215 | K562 CD11b/CD18 adhesion to fibrinogen, ATPlite luminescence | activation, % at 10 µM | 93,000 tested, 0.07% active;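 active means 10 µM primary screen giving 50% or more activity, confirmed by 40% or more on retest at that dose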
CYP2C19 inh: human CYP2C19 inhibition | AID 778 | P33261 | CYP2C19 Supersomes, luciferin-H EGE luminescence, 30 min | 96,000 tested, 21% active | inhibition, % at 5 µM;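 active means CYP2C19 inhibition above a set limit at 5 µM in the primary screen, cut at about 50% in these data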;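 further: plate controls were negative control wells for no effect and 2.5 mM tranylcypromine positive control for full effect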
CYP2C9 activ: activators of human CYP2C9; P11712; AID 1024; activation factor at 5 µM; recombinant CYP2C9, luciferin-H conversion, luminescence; active compounds read high; factor 1 = untreated enzyme, 0 = blocked; 96,000 tested, 1.4% active;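 active means activation factor of 2 or more for CYP2C9 at a 5 µM dose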;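 further: 0 = sulfaphenazole-blocked wells and 1 = vehicle-only wells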
An asterisk follows results filed as active; x = no result given.

SMILES	Mac1 fbg inh	CYP2C9 inhib	CYP2C19 activ	CD11b adhes enh	CYP2C19 inh	CYP2C9 activ
CCOC(=O)c1ccc(CSc2n[nH]c(C)n2)o1	-5	20	0.3	0	65*	0.8
Cc1ccc(Cn2ccc(NC(=O)c3noc4c3CCc3ccccc3-4)n2)cc1	8	-67	1.1	5	-10	1.7
Cc1ccc(C(C)C)c(OCCN2C(=O)NC(C)(C)C2=O)c1	-1	43	0.2	-1	77*	0.6
c1ccc(Cn2nnnc2C(c2ccncc2)N2CCOCC2)cc1 (stereo not drawn)	-10	22	0.6	-4	37	0.8
Nc1nnc(Cc2ccccc2)s1	-16	-22	1.1	-5	-6	1.2
CCCCNC(=O)c1cccc(C(=O)NCCCC)c1	-11	48	0.7	10	29	0.5
CCn1c(SCC(=O)NCCOC)nc2sc3c(c2c1=O)CCCC3	-5	80*	0.5	-2	49	0.2
CCOC(=O)C1=C(C)NC(C)=C(C(=O)OCC)C1c1sccc1C	-8	90*	0.4	3	56*	0.1
CC(=O)OC1=C(C#N)Cn2ccc3cccc1c32	-2	-14	0.9	-2	11	1.1
CCc1ccc(NC(=S)NC2CC3CCCC(C2)N3Cc2cccs2)cc1 (stereo not drawn)	2	30	0.7	-4	30	0.7
O=C(O)c1cc(S(=O)(=O)NCc2ccco2)c(Cl)cc1Cl	0	-11	1.1	-8	-12	1.1
COc1ccc(C/C(=N\O)c2ccc(OC)cc2)cc1	27	58*	0.4	-3	57*	0.4
O=C(CCCOc1ccccc1)NCC1CCCO1 (stereo not drawn)	5	-2	0.7	-3	27	1
COC(=O)CNC(=O)CSc1nnc(-c2ccc(OC)cc2)n1CC(C)C	-1	-18	1.1	-4	-12	1.2
CCOC(=O)c1c(C)[nH]c(C)c1C(=O)COC(=O)c1ccc(S(=O)(=O)N(CC)CC)cc1	27	97*	0.2	-2	84*	0
Cc1noc(C)c1C(=O)NCc1ccccc1	-24	-15	0.8	-2	18	1.1
O=C(c1ccco1)N1CCN(Cc2nc3ccc([N+](=O)[O-])cc3c(=O)n2-c2ccccc2F)CC1	4	29	0.7	0	28	0.7
CCOC(=O)C1CCN(C(c2cc3ccc(C)cc3[nH]c2=O)c2nnnn2C2CCCCC2)CC1 (stereo not drawn)	26	84*	0.2	4	79*	0.2
CC1CCCC(C)N1C(=O)CSc1nnc(NC(=O)c2cccs2)s1 (stereo not drawn)	-14	25	0.9	-2	9	0.7
Cc1ccc(NCc2nnc(SCC(=O)NCc3ccco3)n2CC2CCCO2)cc1Cl (stereo not drawn)	-14	56*	0.6	4	41	0.4
CCOC(=O)CC(NC(=O)c1cccs1)c1ccc(OCC)cc1 (stereo not drawn)	x	65*	0.5	x	52*	0.3
C=CCn1c(=O)c2ccccc2n2c(SCC(N)=O)nnc12	x	-10	1.1	x	-11	1.1
N#Cc1c(/N=C/c2cccs2)sc2c1CCCCC2	86	94*	0.3	-10	70*	0.1
COc1cccc(C(=O)N2CCN(C3CCN(Cc4ccccc4)CC3)CC2)c1	0	-6	1.1	-3	-6	1.1
O=C(COC(=O)C1c2ccccc2Oc2ccccc21)Nc1ccc2c(c1)OCO2	-1	58*	0.8	20	19	0.4
SMILES	Mac1 fbg inh	CYP2C9 inhib	CYP2C19 activ	CD11b adhes enh	CYP2C19 inh	CYP2C9 activ
COc1ccc(-c2nnc3n2N=C(c2cccc(Br)c2)CS3)cc1OC	12	44	0.6	1	36	0.6
COc1ccc(CN2C(=O)c3ccccc3C(/C=N/OCc3ccc(Cl)cc3)C2=O)cc1 (stereo not drawn)	x	78*	0.6	x	35	0.2
COc1ccc(Br)cc1CNC(=O)C1CCN(S(=O)(=O)N2CCCCC2)CC1	x	-119	0.8	x	23	2.2*
O=C(NCc1ccco1)C1CN(S(=O)(=O)c2ccccc2)CCN1S(=O)(=O)c1ccccc1 (stereo not drawn)	-2	50*	0.4	-1	56*	0.5
NC(=O)COC(=O)C(Cc1ccccc1)NS(=O)(=O)c1ccccc1F (stereo not drawn)	7	19	0.4	3	58*	0.8
Cc1ccc(-n2c(SCn3nnc4ccccc4c3=O)nnc2-c2cccnc2)c(C)c1	16	8	0.7	4	26	0.9
Cc1ccc(NC(=O)CN(c2cc(C)cc(C)c2)S(=O)(=O)c2c(C)noc2C)nc1	-9	72*	0.5	0	48	0.3
COC(=O)c1sc2ccccc2c1-n1cccc1C(=O)C(=O)Nc1ccc(OC)cc1	x	101*	0.6	x	42	0
CSc1ccc(/C=C(\C(=O)O)c2ccc(S(=O)(=O)N3CCCCC3)s2)cc1	5	x	x	14	x	x
CCOC(=O)c1cccc(NC(=O)c2ccco2)c1	x	-16	0.7	x	27	1.2
O=C(CCn1c(=O)oc2ccccc21)Nc1cccc(Cl)c1	-59	-102	0.4	1	55*	2*
COc1ccccc1NS(=O)(=O)c1ccc(O)cc1	0	-126	0.1	-4	86*	2.3*
O=C(CSc1nc2ccccc2c(=O)n1-c1cccc(C(F)(F)F)c1)NC1CC1	-1	32	0.5	-1	51*	0.7
CN(C)c1cccc(C(=O)OCC(=O)NCC2CCCO2)c1 (stereo not drawn)	-4	-161	0.3	-4	67*	2.6*
COC(=O)[C@@H](NC(=O)Nc1cccc(OC)c1)C(C)C	x	-6	1.1	x	-8	1.1
Cc1cc(C(=O)N2CCCc3ccccc32)no1	x	-69	0.7	x	33	1.7
CN=c1scc(C)n1/N=C/c1ccc2c(c1)OCO2	2	10	0.8	-2	17	0.9
Cc1nc(SCc2c(F)cccc2Cl)c2c(=O)n(C)c(=O)n(C)c2n1	-8	29	0.9	4	12	0.7
O=C(NC1CCCCCC1)C1CCCN(S(=O)(=O)c2cnc[nH]2)C1 (stereo not drawn)	1	45	0.2	-3	83*	0.5
COc1ccccc1OCC(=O)OCC(=O)Nc1ncc(Cl)cc1Cl	-3	-18	1.2	-1	-19	1.2
CCn1c(Sc2ccc(N)cc2Cl)nc2ccccc21	10	-127	0.1	0	87*	2.3*
CCOCCCNC(=O)C1c2ccccc2C(=O)N2CCc3ccccc3C12 (stereo not drawn)	-20	15	1.1	-3	-5	0.9
Oc1ccccc1-c1nc(NCC2CCCO2)c2ccccc2n1 (stereo not drawn)	10	41	0.9	-3	8	0.6
